The whole screen tested about 400,000 compounds, of which about 2,100 (0.53%) were called active. About 14% were inconclusive and are not listed. No rule for the calls is given here. What follows is part of a selection rich in actives, with near analogues and random picks from the rest.

The target in this assay is Ataxin-2 (Homo sapiens) (UniProt Q99700). The experiment in a line: qHTS for Inhibitors of ATXN expression. It is filed as functional. A general note: Quantitative high-throughput screening tests each substance at several concentrations.
Ataxin-2 (Homo sapiens), sequence (Q99700 whole entry): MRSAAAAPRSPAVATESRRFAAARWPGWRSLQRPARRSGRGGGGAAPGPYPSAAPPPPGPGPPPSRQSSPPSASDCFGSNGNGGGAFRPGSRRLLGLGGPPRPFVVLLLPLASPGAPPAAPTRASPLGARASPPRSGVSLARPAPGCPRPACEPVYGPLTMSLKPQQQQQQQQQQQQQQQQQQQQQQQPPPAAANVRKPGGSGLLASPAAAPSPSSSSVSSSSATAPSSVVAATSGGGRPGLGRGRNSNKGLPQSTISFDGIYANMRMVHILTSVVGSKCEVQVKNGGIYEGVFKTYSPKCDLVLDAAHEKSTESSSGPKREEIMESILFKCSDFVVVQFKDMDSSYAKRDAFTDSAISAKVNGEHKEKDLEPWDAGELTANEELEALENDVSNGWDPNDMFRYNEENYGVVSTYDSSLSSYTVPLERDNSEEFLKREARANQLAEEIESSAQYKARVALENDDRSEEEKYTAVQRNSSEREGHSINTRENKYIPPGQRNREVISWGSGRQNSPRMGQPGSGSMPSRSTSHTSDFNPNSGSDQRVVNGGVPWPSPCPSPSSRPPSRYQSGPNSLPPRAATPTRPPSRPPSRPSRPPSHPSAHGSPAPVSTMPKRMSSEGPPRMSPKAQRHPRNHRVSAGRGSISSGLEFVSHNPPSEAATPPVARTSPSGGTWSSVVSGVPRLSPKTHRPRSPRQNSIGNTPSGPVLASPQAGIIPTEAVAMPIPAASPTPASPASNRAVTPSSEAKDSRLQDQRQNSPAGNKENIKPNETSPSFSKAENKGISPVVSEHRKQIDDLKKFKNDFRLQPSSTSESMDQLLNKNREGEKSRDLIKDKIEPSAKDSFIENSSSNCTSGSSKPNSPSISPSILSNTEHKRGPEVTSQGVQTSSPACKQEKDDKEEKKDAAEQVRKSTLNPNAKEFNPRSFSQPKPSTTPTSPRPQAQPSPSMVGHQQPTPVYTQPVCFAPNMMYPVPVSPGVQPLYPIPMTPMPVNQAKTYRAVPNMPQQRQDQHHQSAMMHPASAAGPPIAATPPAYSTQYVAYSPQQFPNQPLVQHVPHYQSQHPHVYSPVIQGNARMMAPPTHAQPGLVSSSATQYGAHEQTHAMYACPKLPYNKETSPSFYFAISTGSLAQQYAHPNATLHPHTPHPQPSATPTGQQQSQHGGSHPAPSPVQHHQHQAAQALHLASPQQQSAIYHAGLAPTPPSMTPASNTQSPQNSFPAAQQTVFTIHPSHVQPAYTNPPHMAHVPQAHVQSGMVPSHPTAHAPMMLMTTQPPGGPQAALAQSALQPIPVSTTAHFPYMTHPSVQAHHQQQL
Consider `CCN1C(=O)[C@@H]2Cc3c([nH]c4ccccc34)C(c3ccc(OC)cc3)N2C1=S` (stereo partly drawn), for which the Potency result was “inactive”. For the molecule `CCOC(=O)C1(CCOC)CCCCC1=O` (stereo not drawn), the Potency result was “inactive”.

Consider `O=c1c2ccccc2sn1-c1ccccc1`, for which the Potency is 28.2 µM (active).

Regarding `C=CC[C@@H](CC(=O)N(CCO)Cc1ccccc1)C(=O)N[C@@H](COC(=O)[C@H](CC=C)CC(=O)OC(C)(C)C)Cc1c[nH]c2ccccc12`, the Potency was 22.4 µM (active). The value for `CC(C)(C)c1ccc(C(=O)Nc2cccc3c(=O)[nH][nH]c(=O)c23)cc1` was “inactive”; that for `O=C(NNc1ccccc1)/C(=C\c1cccnc1)NC(=O)c1ccccc1` was “inactive”.

In the case of `COc1ccc(CCNC(=O)c2ccc(-c3cccc([N+](=O)[O-])c3)o2)cc1OC`, the Potency entry was “inactive”. With `CCOc1ccc(C2=CC(c3ccccc3)n3ncnc3N2)cc1` (stereo not drawn), the Potency result was “inactive”.

As to `Cc1cccc2c1-c1sc(C(=O)Nc3nccs3)cc1CO2`, the Potency entry is “inactive”.

For the molecule `CN(/N=C/c1cc(Cl)cc(Cl)c1O)C(=S)NC(C)(C)C`, the Potency entry was “inactive”. Under `NC(=O)C[n+]1ccc(C=NO)cc1` stands “inactive”; under `CCn1cnc2sc(C(=O)Oc3ccc(Br)cc3)c(C)c2c1=O`, “inactive”. The value for `CC(C)c1ccccc1NC(=O)Nc1nc(C(N)Cc2ccc(C(F)(F)F)cc2)cs1` (stereo not drawn) was 35.5 µM (active); that for `COc1ccc(CCNC(=O)CN(c2ccccc2)S(C)(=O)=O)cc1` was “inactive”; that for `COc1ccc(-c2ccc(CN3C(C)C(=O)N(Cc4cn(CCC5OCCO5)nn4)CCS3(=O)=O)cc2)cc1` (stereo not drawn) was 35.5 µM (active). Regarding `CCOCCCn1c(=N)c(C(=O)NCc2ccco2)cc2c(=O)n3ccccc3nc21`, the Potency entry is “inactive”. On to `OCCCc1nc2n(n1)C(c1ccccc1)C=C(c1ccccc1)N2` (stereo not drawn), for which the Potency entry is “inactive”. On to `C=CCSc1nc2ccccc2n2cnnc12`, for which the Potency is 39.8 µM (active). As for `COC(=O)/C=C\C(=O)Nc1cccc([N+](=O)[O-])c1`, the Potency is 31.6 µM (active).

On to `COc1ccc(C2=CC(c3ccco3)n3ncnc3N2)cc1` (stereo not drawn), for which the Potency result was “inactive”.

With `Cc1ccccc1OCC(=O)OCC(=O)c1ccc[nH]1`, the Potency entry is “inactive”. Under `CC(=O)C1CCC2C3CC=C4CC(SC(=N)N)CCC4(C)C3CCC12C` (stereo not drawn) stands 37.7 µM (active).

Consider `CCOc1ccc(CCNC(=O)c2cccc(NC3=NC4CS(=O)(=O)CC4S3)c2)cc1` (stereo not drawn), for which the Potency result was “inactive”. Under `O=C(NCc1ccco1)c1cc(NS(=O)(=O)c2cccc([N+](=O)[O-])c2)ccc1O` stands “inactive”.

With `COc1cc(OC)cc(N2C(=O)CSCC2=O)c1`, the Potency result is “inactive”. The value for `CC(C)[C@H](NS(=O)(=O)c1ccccc1F)C(=O)NC1CCCCC1` was “inactive”; that for `COc1cc(C(CCN2CCCC(C)C2)c2c(OC)cc(OC)c3c(-c4ccccc4)cc(=O)oc23)cc(OC)c1OC` (stereo not drawn) was 31.6 µM (active); that for `Cc1c(O)ccc2c(CN(C)Cc3ccccc3)cc(=O)oc12` was “inactive”.

As for `COc1ccc(NC(=O)N(C)C[C@H]2Oc3c(NC(=O)c4nc5ccccc5s4)cccc3C(=O)N([C@@H](C)CO)C[C@H]2C)cc1`, the Potency is 39.8 µM (active). The value for `COc1ccccc1CNC(=O)CN1C(=O)c2cccc(N)c2C1=O` was “inactive”; that for `COc1ccc(OCC(O)Cn2c(=N)n(Cc3ccccc3)c3ccccc32)cc1` (stereo not drawn) was 35.5 µM (active). As for `COc1cc(OC)cc(OC(=O)c2cccc(S(=O)(=O)N3CCN(C)CC3)c2)c1`, the Potency result was “inactive”. In the case of `O=C(O)c1ccccc1N(c1ccccc1)c1ccccc1`, the Potency result was “inactive”. The value for `COc1ccc(C(=O)c2sc(Nc3ccccc3)nc2N)cc1OC` was “inactive”; that for `COc1ccc(-n2cc(-c3ccccc3)c3c(NN4CCOCC4)ncnc32)cc1` was “inactive”; that for `O=C(CCl)Nc1cccc(S(=O)(=O)NC2=NCCCCC2)c1` was 11.2 µM (active). As to `N=c1n(CCO)c2ccccc2n1CCOc1ccc(Cl)cc1Cl`, the Potency was 25.1 µM (active). The value for `CCOc1cc(/C=C2/C(=N)N3N=C(CC(=O)N4CCCC4)SC3=NC2=O)ccc1O` was “inactive”. The value for `CCC(=O)Oc1ccc2c(c1)O/C(=C\c1ccco1)C2=O` was “inactive”; that for `CC1(C)CC(NC(=O)c2ccc(Cl)c(S(=O)(=O)N(Cc3ccccc3)c3ccccc3)c2)CC(C)(C)N1` was 22.4 µM (active). The value for `Cc1ccc2nc(Cl)c(C#N)cc2c1` was “inactive”; that for `Cc1ccc(-n2nc3c(=O)n(C(C)C(=O)NCCc4cccs4)nc(C)c3c2C)cc1` (stereo not drawn) was “inactive”; that for `CCOc1ccccc1NC(=O)c1sc2nc(-c3ccc(OC)cc3)ccc2c1N` was “inactive”. In the case of `COC(=O)Cc1c(C)c2ccc3c(c2oc1=O)CN(Cc1ccc(C)cc1)CO3`, the Potency entry was “inactive”. The value for `N=c1c(C(=O)NCC2CCCO2)cc2c(=O)n3ccccc3nc2n1CCCO` (stereo not drawn) was “inactive”. For the molecule `O=C(N/N=C\c1c(O)ccc2ccccc12)c1ccc(S(=O)(=O)N2CCCCC2)cc1`, the Potency result was “inactive”. `CC1=C(C(=O)Nc2nc3ccccc3s2)C(c2ccco2)C(C#N)=C(SCC(=O)NC2CCCCC2)N1` (stereo not drawn): the Potency entry was “inactive”.

Take `Cc1cnc(C(=O)OCC(=O)Nc2cccc3ccccc23)cn1`: the Potency entry is “inactive”. Under `COc1ccc(/N=c2\oc3ccc(OC)cc3cc2-c2nc3ccccc3[nH]2)cc1` stands 31.6 µM (active). `C=CC[C@@H](CC(=O)N(CCO)Cc1ccccc1)C(=O)N[C@H](COC(=O)[C@@H](CC=C)CC(=O)OC(C)(C)C)c1ccccc1`: the Potency was 31.6 µM (active).

Turning to `C[C@H]1CN([C@@H](C)CO)C(=O)Cc2cc(NC(=O)C3CC3)ccc2O[C@H]1CN(C)Cc1ccc(Oc2ccccc2)cc1`, the Potency was 25.1 µM (active).

Turning to `CCCn1nc(NC(=O)C(C)C)c2cc3cc(OC)ccc3nc21`, the Potency entry was “inactive”. Under `COc1cccc(NC(=O)CN(C)C(=O)[C@@H]2CCCN2C(=O)c2cccs2)c1` stands “inactive”; under `Cc1ccc(C2C=C(c3ccccc3)Nc3ncnn32)cc1` (stereo not drawn), “inactive”; under `O=C(Nc1ccc(C(F)(F)F)cc1)c1cc(S(=O)(=O)NC2CCCCCC2)ccc1F`, 35.5 µM (active). As for `Cc1ccc2c(c1)c(=O)c1ccccc1n2CCCC(=O)Nc1ccc(C)c(F)c1`, the Potency entry was “inactive”. Turning to `CCOc1ccc(CN(C)C(=O)CCl)cc1`, the Potency was 12.6 µM (active). Turning to `Cc1nnc(SC(=O)N2c3ccccc3Sc3ccccc32)s1`, the Potency is 25.1 µM (active). As for `CCCOc1ccccc1C1C(C(=O)OC)=CN(C(C)C)C=C1C(=O)OC`, the Potency entry is “inactive”.

As to `Cc1c(Cc2ccccc2)c(NCCCO)n2c(nc3ccccc32)c1C#N`, the Potency entry was “inactive”. Under `CCN(CC(=O)Nc1ccccc1OC)C(=O)c1ccccc1Sc1ccccc1C#N` stands “inactive”; under `CN(CC(=O)Nc1ccccc1Cl)C1CCS(=O)(=O)C1` (stereo not drawn), “inactive”. Under `COc1ccc(NC(=O)c2cc3c(Cl)nc4ccccc4c3s2)cc1OC` stands 35.5 µM (active).
